Hits are enriched below; roughly 1.8% of the tested compounds scored in any of these assays.
Rtt109 Vps75 = blocks Candida albicans Rtt109/Vps75 acetyltransferase activity | 330,000 tested, 0.16% active | purified Rtt109/Vps75, ThioGlo CoA-SH fluorescence, 4 h | AID 540336 | inhibition, % at 34.9 µM;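 active means inhibition of at least 50% in every replicate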
NOD2 RIPK2 PPI = inhibitors of human NOD2-RIPK2 interaction; CHO BLA complementation NOD2-RIPK2, CCF4 ratio; AID 624267; 360,000 tested, 0.38% active; inhibition, % at 4.98 µM; O43353; in the data active means inhibition above about 21%
TLR9-MyD88 inh = inhibitors of human TLR9-MyD88 binding. CHO BLA complementation TLR9-MyD88, CCF4 FRET ratio. inhibition, % at 4.98 µM. 340,000 tested, 0.21% active. Q9NR96+Q99836;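 active means inhibition above the mean over all tested compounds plus 3 SD, cut at about 21% in these data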
m5-HT2A agonist = mouse HTR2A agonism via beta-arrestin recruitment; 360,000 tested, 0.66% active; AID 624169; activation, % at 7.6 µM; CHO-K1 mHTR2A beta-arrestin complementation, luminescence; percent of 30 µM serotonin response; P35363;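 active means activation above a run cutoff, the mean activation of all tested compounds plus 3 SD, cut at about 14% in these data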
LANA-H2A inh = blocks KSHV LANA binding to histone H2A/H2B | AID 2629 | cell-free LANA-H2A/H2B peptide, fluorescence polarization | inhibition, % (test concentration not listed) | 320,000 tested, 0.6% active; in the data active means inhibition mostly above about 10%, no sharp cut-off; inactive means mostly below about 6.7%
TLR4 MyD88 comp = blocks binding of human TLR4 to MyD88; O00206+Q99836; HeLa CL3-4 TLR4/MyD88 BLA complementation, FRET ratio; inhibition, % at 8.4 µM; 200,000 tested, 0.18% active; in the data active means inhibition above about 25%
TLR9-MyD88 conf = confirmation of human TLR9-MyD88 binding inhibitors; 680 tested, 51% active; shares compounds with TLR9-MyD88 inh; CHO TLR9/MyD88 BLA complementation, CCF4 FRET ratio; inhibition, % at 4.98 µM;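 active means mean inhibition across three repeats above about 21% taken from the earlier screen, limit read from the data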;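 further: blue over green emission ratio reports constitutive TLR9 MyD88 association via BLA complementation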
BLA counter-1 = counter-screen for TLR9-MyD88 inhibitors: non-selective beta-lactamase inhibitors; CHO-BLA cells, CCF4 FRET ratio, BLA reporter; AID 540251; inhibition, % at 4.98 µM; shares compounds with TLR9-MyD88 inh; 680 tested, 7% active;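 active means mean inhibition above a 50% cutoff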;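 further: counterscreen of TLR9-MyD88 hits on CMV-driven BLA in CHO-K1 cells; higher means less blue over green ratio so more BLA blockade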
TLR9 CHO cytotox = CHO cell toxicity counter-screen for TLR9-MyD88 inhibitors; shares compounds with TLR9-MyD88 inh; TLR9-MyD88 CHO cells cytotoxicity, luminescence; 680 tested, 39% active; inhibition, % at 4.98 µM; in the data active means inhibition above about 11%
NOD2-RIPK2 conf = NOD2-RIPK2 interaction inhibition confirmed. shares compounds with NOD2 RIPK2 PPI. inhibition, % at 4.98 µM. 1,200 tested, 70% active. AID 624370. CHO cells, NOD2-RIPK2 BLA complementation, CCF4 FRET;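 active means mean inhibition across replicates above a set limit taken from the earlier primary screen, cut at about 21% in these data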
BLA counter-2 = NOD2-RIPK2 counterscreen BLA reporter activity; shares compounds with NOD2 RIPK2 PPI; CHO BLA reporter, CCF4 FRET ratio; inhibition, % at 4.98 µM; 1,200 tested, 57% active;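 active means mean inhibition above the low-control mean inhibition plus three low-control SD, cut at about 11% in these data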
Large screens that a line does not name were inactive (follow-up assays come after a bar, where shown).

CC(=O)OCCn1c2nc(=O)[nH]c(=O)c-2nc2cc(C)c(C)cc21	NOD2 RIPK2 PPI 23, TLR9-MyD88 inh 21, LANA-H2A inh 166 (no result: TLR4 MyD88 comp) | TLR9-MyD88 conf inactive | BLA counter-1 inactive | TLR9 CHO cytotox inactive | NOD2-RIPK2 conf inactive | BLA counter-2 23
O=C(CN1C(=O)CSc2ncccc21)NCCN1CCOCC1	none
CCCCNC(=O)COC(=O)c1c2c(nc3ccccc13)/C(=C\c1cccs1)CC2	NOD2 RIPK2 PPI 55, TLR9-MyD88 inh 45 (no result: LANA-H2A inh, TLR4 MyD88 comp) | TLR9-MyD88 conf 47 | BLA counter-1 56 | TLR9 CHO cytotox inactive | NOD2-RIPK2 conf 66 | BLA counter-2 76
CCN1CCN(Cc2c(O)ccc3c2O/C(=C\c2ccccc2)C3=O)CC1	NOD2 RIPK2 PPI 27, TLR9-MyD88 inh 21 (no result: Rtt109 Vps75) | TLR9-MyD88 conf inactive | BLA counter-1 inactive | TLR9 CHO cytotox inactive | NOD2-RIPK2 conf 25 | BLA counter-2 28
Cc1ccccc1NC(=O)c1nc(S(C)(=O)=O)ncc1Cl	NOD2 RIPK2 PPI 30, TLR9-MyD88 inh 38 (no result: TLR4 MyD88 comp) | TLR9-MyD88 conf 37 | BLA counter-1 inactive | TLR9 CHO cytotox 87 | NOD2-RIPK2 conf 60 | BLA counter-2 29
CCOc1ccc(S(=O)(=O)N(C)CC(=O)NCc2ccccn2)cc1	none (no result: TLR4 MyD88 comp)
CC(=O)Nc1ccc(S(=O)(=O)Nc2nccc(C)n2)cc1	none (no result: TLR4 MyD88 comp)
Cc1ccc(C(=O)NCCNC(=O)COc2ccc(C)c(C)c2)cn1	none (no result: Rtt109 Vps75, TLR4 MyD88 comp)
O=C(Nc1ccc(F)cc1)c1nc(S(=O)(=O)Cc2ccccc2)ncc1Cl	NOD2 RIPK2 PPI 93, TLR9-MyD88 inh 36 (no result: TLR4 MyD88 comp) | TLR9-MyD88 conf 48 | BLA counter-1 inactive | TLR9 CHO cytotox 99 | NOD2-RIPK2 conf 90 | BLA counter-2 43
Cc1ncc([N+](=O)[O-])n1CCO	none
CC(=O)c1ccc2c3c(cccc13)C(=O)N(c1c(C)nn(C)c1C)C2=O	none
CCN(C[C@H]1N[C@@](C)(C(=O)OC)[C@H]2C(=O)N(C)C(=O)[C@@H]12)C(=O)c1ccc(F)cc1	none (no result: LANA-H2A inh, TLR4 MyD88 comp)
Nc1cc(=O)[nH]c(N)n1	none (no result: TLR4 MyD88 comp)
CCCCCCSc1ccc(-c2nc3cnccn3c2NCCCC)cc1	NOD2 RIPK2 PPI 24, TLR9-MyD88 inh 23 (no result: TLR4 MyD88 comp) | TLR9-MyD88 conf 48 | BLA counter-1 50 | TLR9 CHO cytotox inactive | NOD2-RIPK2 conf 68 | BLA counter-2 77
CCS(=O)(=O)c1ncc(Cl)c(C(=O)Nc2ccc(S(=O)(=O)N(C)c3ccccc3)cc2)n1	NOD2 RIPK2 PPI 99, TLR9-MyD88 inh 55 (no result: TLR4 MyD88 comp) | TLR9-MyD88 conf 54 | BLA counter-1 50 | TLR9 CHO cytotox 100 | NOD2-RIPK2 conf 96 | BLA counter-2 54
CN(C)c1ccc(/C=C/c2nc3ccccc3c(=O)n2CCO)cc1	NOD2 RIPK2 PPI 35, TLR9-MyD88 inh 45 (no result: TLR4 MyD88 comp) | TLR9-MyD88 conf inactive | BLA counter-1 inactive | TLR9 CHO cytotox inactive | NOD2-RIPK2 conf inactive | BLA counter-2 28
CCC(=O)OCCNc1cc(Sc2nc3ccccc3s2)c2nonc2c1[N+](=O)[O-]	NOD2 RIPK2 PPI 49, TLR9-MyD88 inh 39 | TLR9-MyD88 conf 61 | BLA counter-1 inactive | TLR9 CHO cytotox 98 | NOD2-RIPK2 conf 75 | BLA counter-2 14
C=C1CC(COc2ccc3c(C)c(Cl)c(=O)oc3c2)(c2ccccc2)OC1=O (stereo unspecified)	NOD2 RIPK2 PPI 60, TLR9-MyD88 inh 24 (no result: LANA-H2A inh, TLR4 MyD88 comp) | TLR9-MyD88 conf 23 | BLA counter-1 inactive | TLR9 CHO cytotox 98 | NOD2-RIPK2 conf 74 | BLA counter-2 28
Cc1n[nH]c(C)c1N1C(=O)c2cccc3c(N4CCCCCC4)ccc(c23)C1=O	NOD2 RIPK2 PPI 38, TLR9-MyD88 inh 27, LANA-H2A inh 65 | TLR9-MyD88 conf inactive | BLA counter-1 inactive | TLR9 CHO cytotox inactive | NOD2-RIPK2 conf 32 | BLA counter-2 42
Cc1ccc(NC(=O)c2nc(S(=O)(=O)Cc3ccccc3)ncc2Cl)cc1	NOD2 RIPK2 PPI 92, TLR9-MyD88 inh 45 (no result: TLR4 MyD88 comp) | TLR9-MyD88 conf 45 | BLA counter-1 inactive | TLR9 CHO cytotox 99 | NOD2-RIPK2 conf 90 | BLA counter-2 41
COc1ccc2ccccc2c1CN1CCN(C(=O)c2ccccc2)CC1	none
Cc1ccccc1CS(=O)(=O)c1ncc(Cl)c(C(=O)Nc2ccc(F)cc2)n1	NOD2 RIPK2 PPI 94, TLR9-MyD88 inh 34 (no result: TLR4 MyD88 comp) | TLR9-MyD88 conf 34 | BLA counter-1 inactive | TLR9 CHO cytotox 90 | NOD2-RIPK2 conf 83 | BLA counter-2 33
CC(C)C[C@H]1COc2cc(N3CC[C@H](O)C3)ccc2S(=O)(=O)N1	none (no result: Rtt109 Vps75, TLR9-MyD88 inh, LANA-H2A inh, TLR4 MyD88 comp)
C=CCc1cccc(OC)c1OCCOCCn1ccnc1	none
CCCCOc1ccc(C(=O)NCC(=O)NC2CCN(Cc3ccccc3)CC2)cc1	none (no result: TLR4 MyD88 comp)
Cc1ccc(-c2nnn(CC(=O)N(c3ccc(F)cc3)C(C(=O)NC3CCCC3)c3ccncc3)n2)o1 (stereo unspecified)	none (no result: TLR4 MyD88 comp)
c1cc(SC2CCCCC2)cc(-c2nc3cnccn3c2NC2CCCCC2)c1	NOD2 RIPK2 PPI 33, TLR9-MyD88 inh 33 (no result: TLR4 MyD88 comp) | TLR9-MyD88 conf 33 | BLA counter-1 inactive | TLR9 CHO cytotox inactive | NOD2-RIPK2 conf 52 | BLA counter-2 66
CC(=NNC(=S)N1CCN(c2ccccn2)CC1)c1nccs1	NOD2 RIPK2 PPI 24, TLR9-MyD88 inh 37 (no result: LANA-H2A inh, TLR4 MyD88 comp) | TLR9-MyD88 conf 28 | BLA counter-1 inactive | TLR9 CHO cytotox 97 | NOD2-RIPK2 conf 42 | BLA counter-2 18
O=c1c(O)c(-c2cccs2)oc2ccccc12	NOD2 RIPK2 PPI 29, TLR9-MyD88 inh 21 | TLR9-MyD88 conf inactive | BLA counter-1 inactive | TLR9 CHO cytotox inactive | NOD2-RIPK2 conf 41 | BLA counter-2 38

Assay outcomes from PubChem BioAssay.
